For assay [1], the system named is TRPC4 beta (transient receptor potential cation channel C4), mouse. Put plainly: TRPC4 cation channel opening, retest – cell-based, Fluo4 calcium, HEK293 TRPC4beta/mu-opioid, duplicates, 10 µM, confirmation (AID 2426;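 active = fluorescence ratio normalized to control raised more than 50% in primary screen plus both repeat runs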). Conditions: Fluo4 calcium fluorescence, at 10 µM; hits give high values.
The test system of assay [2] is transient receptor potential cation channel C4 beta (TRPC4), mouse. Put plainly: TRPC4 cation channel opening, second retest – cell-based, second round, Fluo4, HEK293 TRPC4beta/mu-opioid, 1 µM, confirmation (AID 2461;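 active = primary screen active and over 50% activation in each of two duplicate runs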). Conditions: Fluo4 calcium fluorescence, at 1 µM; hits give high values.
Assay [3] relates to TRPC4 (transient receptor potential cation channel C4 beta), mouse. Put plainly: potentiation of DAMGO EC20 TRPC4 response – cell-based, second round, Fluo-4, HEK293 TRPC4beta/mu-opioid, 1 µM, confirmation (AID 2554;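 active = primary screen hit whose fluorescence ratio, in both repeats, exceeds the weak agonist control mean by 3 SD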). Conditions: DAMGO EC20, Fluo-4 calcium flux, at 1 µM; hits give high values. (Calcium flux is commonly read through the fluorescence of an indicator in the cells.)

Assay [4] concerns TRPC4 beta (transient receptor potential cation channel C4), mouse. Description: potentiation of DAMGO EC20 TRPC4 response – cell-based, Fluo-4, HEK293 TRPC4beta/mu-opioid, confirmation (AID 2555;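 active = primary screen hit whose calcium fluorescence ratio, in both repeats, exceeds the weak agonist control mean by 3 SD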). Conditions: DAMGO EC20, Fluo-4 calcium flux, at 10 µM; hits give high values.
The target of assay [5] is Short transient receptor potential channel 4 (Mus musculus) (UniProt Q9QUQ5). Put plainly: blockers of DAMGO-evoked TRPC4 calcium flux – cell-based, Fluo4, HEK293 TRPC4beta/mu-opioid, confirmation (AID 2636;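 active = calcium signal cut by more than 3 SD below the full-agonist control yet still positive, in both repeats and the earlier primary screen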). Conditions: at 10 µM; hits give high values.
Assay [6] shares this target. Description: blockers of DAMGO-evoked TRPC4 calcium flux – cell-based, second round, Fluo4, HEK293 TRPC4beta/mu-opioid, 1 µM, confirmation (AID 2637;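 active = calcium signal ratio cut to more than 3 SD under the fully stimulated control mean yet still positive, in both repeats and the primary screen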). Conditions: at 1 µM; hits give high values.
Assay [7] shares this target. Description: calcium entry via TRPC4 opening agents – cell-based, HEK293 TRPC4/mu-opioid, Fluo-4 calcium, dose response (AID 434937;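 active = primary screen activator hit with a dose response curve and TRPC4 channel activation at any tested dose; inactive = no activation, no dose response, or not a primary hit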).
Assay [8] shares this target. Put plainly: potentiation of DAMGO-evoked TRPC4 calcium signal – cell-based, HEK293 TRPC4/mu-opioid, Fluo-4 calcium, EC20 DAMGO, dose response (AID 434941;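 active = earlier screen potentiator hit that boosts the TRPC4 ion channel at some dose, with a dose response; inactive = no potentiation, no dose response, or not a prior hit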;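 also: calcium entry triggered by an EC20 dose of DAMGO at the co-expressed mu-opioid receptor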).
Assay [9] shares this target. Description: block of DAMGO-driven TRPC4 calcium entry – cell-based, HEK293 TRPC4/mu-opioid, Fluo-4 calcium, dose response (AID 434942;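 active = primary screen inhibitor hit that blocks the TRPC4 channel at some tested dose, yielding a dose curve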).
For assay [10], the target named is Short transient receptor potential channel 6 (Mus musculus) (UniProt Q61143). Put plainly: TRPC6 blockade by TRPC4 inhibitor hits – cell-based, HEK293, membrane potential dye, duplicate, selectivity assay for TRPC4 inhibitor project, confirmation (AID 434948;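 active = active in primary screen and both duplicates, each dropping signal beyond three positive-control SD with fluorescence still positive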). Conditions: HEK293 TRPC6, membrane potential dye fluorescence, at 10 µM, stimulated with maximal-effect acetylcholine; hits give high values.

Assay [11] shares this target. Put plainly: TRPC6 opening by TRPC4 activator hits – cell-based, HEK293, membrane potential dye, duplicate, selectivity assay for TRPC4 activator project, confirmation (AID 434950).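 As to activation: 0% = buffer only wells and 100% = acetylcholine maximal-effect wells.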 Conditions: HEK293 TRPC6, membrane potential fluorescence, at 10 µM; activation: hits give high values; outcome: activation.
Assay [12] shares this target. Description: positive modulators of mouse TRPC6 channel – HEK293 cells, membrane potential dye, duplicate, selectivity assay for TRPC4 potentiator project, confirmation (AID 434952;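 active = compound raising the membrane signal above positive-control mean plus 3 SD in both repeats, and a primary screen hit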). Conditions: HEK293 TRPC6, membrane potential dye fluorescence, at 10 µM, maximal acetylcholine added after compound; hits give high values.
Assay [13] concerns the target Short transient receptor potential channel 4 (Mus musculus) (UniProt Q9QUQ5). Put plainly: calcium flux activators in TRPC4/5HT1a cells, counter-screen for TRPC4 activator project, cell-based, second counter screen, HEK293 TRPC4/5HT1a, Fluo-4 (AID 434977;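 active = calcium signal rise above buffer-control mean plus 5 SD in both duplicates, and also a hit in the primary screen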). Conditions: Fluo-4 calcium flux, at 10 µM; hits give high values.
Assay [14] in a line: serotonin-gated TRPC4 signal block – cell-based, second counter screen, HEK293 TRPC4/5HT1a, Fluo-4, counter-screen for TRPC4 inhibitor project, confirmation (AID 434978;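 active = primary screen active whose calcium signal fell more than 3 SD beyond the full-serotonin control mean in both duplicate plates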;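 also: serotonin given first at submaximal then at maximal dose after compound preincubation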). Conditions: Fluo-4 calcium flux, at 10 µM, serotonin added to trigger calcium flux; hits give high values. (The purpose of a counterscreen is to sort out artefacts and off-target activity.)
Assay [15] relates to TRPC4 (mouse), co-expressed with 5HT1a in HEK293. Put plainly: enhancement of serotonin-evoked TRPC4 response – cell-based, second counter screen, HEK293 TRPC4/5HT1a, Fluo-4, counter-screen for TRPC4 potentiator project, confirmation (AID 434979;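 active = signal rise over 3 SD above mean of control wells given weak agonist, in both repeats and first screen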). Conditions: Fluo-4 calcium flux, at 10 µM, serotonin added at its EC20 dose; hits give high values.
Assay [16] can be described thus: nonspecific calcium rise without TRPC4 – cell-based, HEK293 mu-opioid receptor line, counter-screen for TRPC4 activator project, confirmation (AID 449723;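 active = hit in primary screen, with calcium signal over 5 SD above buffer well mean in both duplicates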;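 also: counter screen cells carry the mu-opioid receptor alone and lack TRPC4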). Conditions: HEK293 mu-opioid cells, Fluo-4 calcium fluorescence, at 10 µM; hits give high values.
Assay [17] in a line: nonspecific potentiation of DAMGO calcium response – cell-based, HEK293 mu-opioid receptor line, counter-screen for TRPC4 allosteric potentiator project, confirmation (AID 449724;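 active = calcium signal rise more than 3 SD above the low-dose agonist control mean, in both duplicate plates and the primary screen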;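 also: HEK293 cells carrying mu-opioid receptor only with no TRPC4 channel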). Conditions: HEK293 mu-opioid receptor cells, Fluo-4 calcium flux, at 10 µM, compound added before EC20 DAMGO stimulus; hits give high values.

The structures appear in SMILES notation. For some assays here: Measured potencies and affinities stand elsewhere. The source made the active and inactive calls.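 The calls were made as follows, unless noted: active = membrane potential signal rise above negative control mean plus 3 SD in both duplicates, also active in the earlier TRPC4 screen; inactive = the rest.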

Chain of Short transient receptor potential channel 6 (Mus musculus) (Q61143 whole entry, looked up): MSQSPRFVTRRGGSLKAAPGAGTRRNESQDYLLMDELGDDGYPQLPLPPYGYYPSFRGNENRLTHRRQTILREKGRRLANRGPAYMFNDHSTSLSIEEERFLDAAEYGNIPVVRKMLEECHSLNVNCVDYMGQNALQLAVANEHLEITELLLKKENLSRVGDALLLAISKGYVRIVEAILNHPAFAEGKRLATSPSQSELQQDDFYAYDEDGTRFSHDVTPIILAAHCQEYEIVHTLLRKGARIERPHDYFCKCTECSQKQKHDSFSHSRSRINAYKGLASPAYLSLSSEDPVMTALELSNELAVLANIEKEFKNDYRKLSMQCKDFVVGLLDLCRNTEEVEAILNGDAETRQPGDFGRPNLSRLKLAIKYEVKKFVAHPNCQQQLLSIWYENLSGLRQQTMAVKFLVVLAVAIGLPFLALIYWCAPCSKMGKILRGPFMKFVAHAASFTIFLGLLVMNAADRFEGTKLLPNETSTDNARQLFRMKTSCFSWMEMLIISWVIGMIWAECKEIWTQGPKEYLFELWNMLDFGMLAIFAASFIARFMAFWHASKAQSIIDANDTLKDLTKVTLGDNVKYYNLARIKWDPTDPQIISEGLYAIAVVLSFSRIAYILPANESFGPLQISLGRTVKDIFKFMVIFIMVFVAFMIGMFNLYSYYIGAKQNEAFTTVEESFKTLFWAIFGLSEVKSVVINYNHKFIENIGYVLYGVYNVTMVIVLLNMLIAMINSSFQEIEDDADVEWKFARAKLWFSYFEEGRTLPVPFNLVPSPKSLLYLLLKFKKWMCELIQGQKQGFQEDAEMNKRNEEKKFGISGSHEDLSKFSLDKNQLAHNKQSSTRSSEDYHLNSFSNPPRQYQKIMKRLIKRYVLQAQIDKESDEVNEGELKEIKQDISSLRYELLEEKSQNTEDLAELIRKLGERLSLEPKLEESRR
Chain of Short transient receptor potential channel 4 (Mus musculus) (Q9QUQ5 whole entry, looked up): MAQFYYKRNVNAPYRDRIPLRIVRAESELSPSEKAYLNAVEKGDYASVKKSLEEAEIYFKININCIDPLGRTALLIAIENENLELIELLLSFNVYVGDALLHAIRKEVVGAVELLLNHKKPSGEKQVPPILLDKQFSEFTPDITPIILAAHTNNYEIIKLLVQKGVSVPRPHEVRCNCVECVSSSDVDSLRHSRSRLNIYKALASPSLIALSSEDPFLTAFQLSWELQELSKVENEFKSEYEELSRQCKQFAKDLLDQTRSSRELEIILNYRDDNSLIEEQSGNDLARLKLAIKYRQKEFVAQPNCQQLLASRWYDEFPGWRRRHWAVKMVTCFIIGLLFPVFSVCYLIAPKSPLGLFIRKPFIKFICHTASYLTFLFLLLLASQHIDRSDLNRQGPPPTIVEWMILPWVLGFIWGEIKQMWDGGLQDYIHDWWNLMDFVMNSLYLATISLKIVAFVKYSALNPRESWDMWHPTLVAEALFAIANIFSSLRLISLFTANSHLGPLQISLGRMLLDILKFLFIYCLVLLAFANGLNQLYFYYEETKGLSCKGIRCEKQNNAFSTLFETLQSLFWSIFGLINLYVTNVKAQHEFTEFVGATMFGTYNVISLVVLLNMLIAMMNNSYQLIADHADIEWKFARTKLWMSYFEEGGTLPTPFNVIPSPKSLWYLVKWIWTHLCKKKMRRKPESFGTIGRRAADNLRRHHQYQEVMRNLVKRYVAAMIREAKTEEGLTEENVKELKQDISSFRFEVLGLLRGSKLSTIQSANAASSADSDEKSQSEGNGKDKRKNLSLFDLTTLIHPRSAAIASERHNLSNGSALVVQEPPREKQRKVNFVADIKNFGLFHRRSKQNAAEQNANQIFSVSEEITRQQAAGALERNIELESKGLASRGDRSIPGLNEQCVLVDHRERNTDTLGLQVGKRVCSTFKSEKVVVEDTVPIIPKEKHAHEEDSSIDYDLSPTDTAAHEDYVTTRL

Turning to `CCOC(=O)c1c(NC(=O)COC(=O)CCOc2ccc(OCC)cc2)sc(C(=O)N(C)C)c1C`, the result in assay [1], in [2], in assay [5], in [6], in assay [7] and in [8] was inactive. For the same compound, the result in assay [9], in [10], in assay [11], in assay [12], in [13] and in assay [14] was inactive. Besides, the result in assay [16] and in assay [17] was inactive. The potentiation was 22% (active) in [3], 32% (active) in assay [4] and 81.1% (active) in assay [15].

Regarding `CN(C)c1ccc(NC(=O)C2C3C=CC(C3)C2C(=O)O)cc1` (stereo unspecified), the outcome in [1], in [2], in [3], in assay [4], in [5] and in assay [6] was inactive. Besides, the result in [7], in [8], in [9], in assay [10], in [11] and in [12] was inactive. Also, the result in assay [13], in [14], in [15], in assay [16] and in assay [17] was inactive.

Turning to `OC(CNCCC(c1ccccc1)c1ccccc1)COc1ccccc1` (stereo unspecified), the result in assay [1], in [2], in assay [3], in assay [4], in [5] and in assay [6] was inactive. Also, the outcome in [7], in assay [8], in assay [9], in assay [10], in assay [11] and in assay [12] was inactive. Also, the outcome in [13], in assay [14], in assay [15], in assay [16] and in assay [17] was inactive.

For the compound `CC(C)CN(C(=O)COC(=O)COc1ccc2ccccc2c1)c1c(N)n(Cc2ccccc2)c(=O)[nH]c1=O`, the outcome in assay [1], in assay [2], in [3], in [4], in assay [5] and in assay [6] was inactive. The outcome in assay [7], in [8], in [9], in assay [10], in assay [11] and in assay [12] was inactive. For the same compound, the outcome in [13], in assay [14], in assay [16] and in [17] was inactive. Moreover, the potentiation in [15] was 14.7% (active).

As to `CCN1CCN(c2ccc(S(=O)(=O)N3CCCCC3)cc2NC(=O)c2cccc(OC(F)F)c2)CC1`, the outcome in assay [1], in assay [2], in assay [5], in assay [6], in assay [7] and in assay [8] was inactive. Moreover, the outcome in assay [9], in assay [10], in assay [11], in [12], in assay [13] and in assay [14] was inactive. The outcome in [16] and in [17] was inactive. In addition, the potentiation in [3] is 7% (active); in assay [4] it was 18% (active); in [15], 15.6% (active).

In the case of `Cc1ccc(/C=N/NC(=O)CSc2nc3ccccc3n2Cc2ccccc2)o1`, the result in assay [1], in [2], in [3], in assay [4], in assay [5] and in assay [6] was inactive. The result in assay [7], in assay [8], in assay [9], in [10], in assay [11] and in assay [12] was inactive. Moreover, the outcome in assay [13], in assay [14], in [15], in [16] and in assay [17] was inactive.

Regarding `CN(C(=O)COC(=O)c1sc2ccccc2c1Cl)C1CCCCC1`, the result in assay [1], in [2], in [3], in assay [5], in assay [6] and in [7] was inactive. For the same compound, the outcome in assay [8], in assay [9], in assay [10], in [11], in [12] and in assay [13] was inactive. For the same compound, the result in assay [14], in assay [16] and in [17] was inactive. Moreover, the values for the potentiation in [4] and in [15] were 36% (active) and 64.8% (active), respectively.

`CCc1ccc(OCC(=O)NC2CCCCC2)c(Br)c1`: the result in [1], in assay [2], in assay [3], in [5], in assay [6] and in [7] was inactive. For the same compound, the result in assay [8], in assay [9], in assay [10], in assay [11], in assay [12] and in [13] was inactive. The outcome in [14], in [16] and in assay [17] was inactive. Also, the potentiation in assay [4] is 46% (active); in assay [15], 135% (active).

As to `COc1ccc(F)cc1C(=O)C1CCCN(Cc2cccn2-c2ccccn2)C1` (stereo unspecified), the result in [1], in assay [2], in [3], in [4], in assay [5] and in assay [6] was inactive. Besides, the result in assay [7], in assay [8], in assay [9], in assay [10], in assay [11] and in assay [12] was inactive. Also, the outcome in assay [13], in assay [14], in assay [15], in assay [16] and in assay [17] was inactive.

Take `O=C(c1ccccc1F)N1CCN(c2ccc([N+](=O)[O-])c3cccnc23)CC1`: the result in assay [1], in assay [2], in assay [3], in assay [5], in [6] and in assay [7] was inactive. The outcome in assay [8], in [9], in assay [10], in assay [11], in [12] and in [13] was inactive. The outcome in assay [14], in assay [16] and in [17] was inactive. In addition, the potentiation in [4] is 18% (active); in [15], 16.5% (active).

Consider `COc1cccc(OCCOCCNCCO)c1`, for which the outcome in assay [1], in [2], in assay [3], in assay [4], in assay [5] and in assay [6] was inactive. The outcome in assay [7], in [8], in assay [9], in [10], in assay [12] and in [13] was inactive. Further, the result in assay [14], in [15], in assay [16] and in assay [17] was inactive. Further, the activation in [11] is 33.5% (active).

As to `Cc1ccc(S(=O)(=O)N2CCC(C(=O)OCC(=O)N(C)CC(=O)Nc3ccc(F)cc3)CC2)cc1C`, the outcome in assay [1], in assay [2], in assay [3], in assay [4], in assay [5] and in assay [6] was inactive. Further, the outcome in assay [7], in [8], in [9], in assay [10], in assay [11] and in assay [12] was inactive. Besides, the outcome in assay [13], in assay [14], in assay [15], in assay [16] and in assay [17] was inactive.

As for `COc1cc2cc(C)c(SCC(=O)N3CCN(C(=O)c4ccco4)CC3)nc2cc1OC`, the result in assay [1], in assay [2], in [3], in assay [4], in [5] and in assay [6] was inactive. Besides, the outcome in assay [7], in [8], in [9], in assay [10], in assay [11] and in [12] was inactive. The result in assay [13], in assay [14], in [15], in [16] and in assay [17] was inactive.

Source of the values: PubChem BioAssay.
